Our source for the Potency values is PubChem BioAssay (NCATS).

Inconclusive results are not listed. Activity calls are given as the source filed them. Calls come from the whole dose curve; as a rule, active = well fitted curve in the direction sought with a large enough effect; inconclusive = small, poorly fitted or top-dose-only effect, or another doubt; inactive = no such curve, though single readings can be large; an effect the other way counts as inactive or inconclusive.

Assay [1] can be described thus: qHTS of pediatric cancer cell lines to identify multiple opportunities for drug repurposing: Primary screen for BT-37 cells (AID 1347094). A digest of the protocol:
(§1)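 Luminescence from CellTiter-Glo served as readout of metabolically active cells after 48 h compound exposure. Titrations: MIPE 11-point, from 0.78 nM; NPC 8-point, from 0.59 nM (final). Concentration-response curves came straight from the primary screen.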
(qHTS replaces the single test concentration by a dilution series.)

Assay [2] can be described thus: qHTS of pediatric cancer cell lines to identify multiple opportunities for drug repurposing: Primary screen for U-2 OS cells (AID 1347096). Note: nearly all actives have a fitted effect of over 50% in size. A digest of the protocol: (§2)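 Cells (500-1,000/well) rested 5 h, then received compounds for 48 h; metabolically active cells were measured by CellTiter-Glo luminescence. Final concentrations spanned up to 46 µM (MIPE, 11-point) or 0.59 nM-46 µM (NPC, 8-point) in primary screens, 11-point in follow-ups.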

Assay [3] is described as follows: qHTS of pediatric cancer cell lines to identify multiple opportunities for drug repurposing: Primary screen for Saos-2 cells (AID 1347097). Note: nearly all actives have a fitted effect of over 40% in size. A digest of the protocol:
as §1

The nature of assay [4]: qHTS of pediatric cancer cell lines to identify multiple opportunities for drug repurposing: Primary screen for LAN-5 cells (AID 1347100). A digest of the protocol:
as §2

The nature of assay [5]: qHTS of pediatric cancer cell lines to identify multiple opportunities for drug repurposing: Primary screen for BT-12 cells (AID 1347101). Note: nearly all actives have a fitted effect of over 25% in size. A digest of the protocol: as §2
Assay [6] is described as follows: qHTS of pediatric cancer cell lines to identify multiple opportunities for drug repurposing: Primary screen for Rh18 cells (AID 1347102). Note: nearly all actives have a fitted effect of over 65% in size. A digest of the protocol: as §2
Assay [7] in a line: qHTS of pediatric cancer cell lines to identify multiple opportunities for drug repurposing: Primary screen for OHS-50 cells (AID 1347103). Note: nearly all actives have a fitted effect of over 40% in size. A digest of the protocol:
as §2

Assay [8] in a line: qHTS of pediatric cancer cell lines to identify multiple opportunities for drug repurposing: Primary screen for RD cells (AID 1347104). Note: nearly all actives have a fitted effect of over 55% in size. A digest of the protocol:
as §1

The nature of assay [9]: qHTS of pediatric cancer cell lines to identify multiple opportunities for drug repurposing: Primary screen for NB1643 cells (AID 1347099). Note: nearly all actives have a fitted effect of over 50% in size. The method, boiled down:
as §1

Assay [10] in a line: qHTS of pediatric cancer cell lines to identify multiple opportunities for drug repurposing: Primary screen for MG 63 (6-TG R) cells (AID 1347105). Note: nearly all actives have a fitted effect of over 50% in size. The method, boiled down:
as §1

Assay [11] is described as follows: qHTS of pediatric cancer cell lines to identify multiple opportunities for drug repurposing: Primary screen for control Hh wild type fibroblast cells (AID 1347106). Note: nearly all actives have a fitted effect of over 55% in size. A digest of the protocol:
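Cells (500-1,000/well) in growth media were settled 5 h at 37 degrees C, then given compounds for 48 h. Viability was read as CellTiter-Glo luminescence. Primary runs used MIPE at 11 points (0.78 nM-46 µM) and NPC at 8 points (0.59 nM-46 µM); follow-ups used 11 points.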

Assay [12] is described as follows: qHTS of pediatric cancer cell lines to identify multiple opportunities for drug repurposing: Primary screen for Rh30 cells (AID 1347107). Note: nearly all actives have a fitted effect of over 75% in size. A digest of the protocol:
as §2

Assay [13] in a line: qHTS of pediatric cancer cell lines to identify multiple opportunities for drug repurposing: Primary screen for Rh41 cells (AID 1347108). Note: nearly all actives have a fitted effect of over 70% in size. The method, boiled down: as §1
A short description of assay [14]: qHTS of pediatric cancer cell lines to identify multiple opportunities for drug repurposing: Primary screen for SK-N-SH cells (AID 1347098). Note: nearly all actives have a fitted effect of over 65% in size. The method, boiled down:
as §2

A short description of assay [15]: qHTS of pediatric cancer cell lines to identify multiple opportunities for drug repurposing: Confirmatory screen for A673 cells (AID 1347110).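 Note: cells exposed to compound for 48 h before the viability read; nearly all actives have a fitted effect of over 65% in size.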 The method, boiled down: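 A673 cells seeded at 500-1,000 cells/well, rested 5 h, then dosed; primary MIPE 11-point (0.78 nM to 46 µM), NPC (0.59 nM to 46 µM); confirmatory 11-point. CellTiter-Glo luminescence after 48 h.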

Assay [16] can be described thus: qHTS of pediatric cancer cell lines to identify multiple opportunities for drug repurposing: Confirmatory screen for SK-N-MC cells (AID 1347111).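 Note: cells exposed to compound for 48 h before the readout; nearly all actives have a fitted effect of over 70% in size.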 A digest of the protocol:
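Seed 500-1,000 cells/well; rest 5 h at 37 degrees C. Pin-transfer compounds, 11-point titration. Incubate 48 h. Add CellTiter-Glo, 15 min RT, read luminescence.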

Assay [17] in a line: qHTS of pediatric cancer cell lines to identify multiple opportunities for drug repurposing: Confirmatory screen for LAN-5 cells (AID 1347113). Note: nearly all actives have a fitted effect of over 65% in size. A digest of the protocol: as §2
The nature of assay [18]: qHTS of pediatric cancer cell lines to identify multiple opportunities for drug repurposing: Confirmatory screen for NB1643 cells (AID 1347109). Note: nearly all actives have a fitted effect of over 45% in size. The method, boiled down:
as §2

Assay [19] in a line: qHTS of pediatric cancer cell lines to identify multiple opportunities for drug repurposing: Confirmatory screen for BT-12 cells (AID 1347112). Note: nearly all actives have a fitted effect of over 55% in size. A digest of the protocol: as §2
Assay [20] is described as follows: qHTS of pediatric cancer cell lines to identify multiple opportunities for drug repurposing: Primary screen for NB-EBc1 cells (AID 1347095). A digest of the protocol: as §1
Potency is the fitted concentration of half-maximal effect.

On to `Nc1ncnc2c1ncn2[C@@H]1O[C@H](CO)C[C@@H]1O`, for which the Potency entry in assay [1], in [2], in [3], in assay [4], in assay [5] and in assay [6] was “inactive” throughout. Moreover, the Potency result in assay [8] was “inactive”. Besides, in assay [7], the Potency was 24.3 µM (active).

Consider `O=c1c(-c2ccc(O)cc2)coc2cc(O)ccc12`, for which the Potency entry in assay [1], in assay [2], in assay [3], in [9], in [4] and in [5] was “inactive” throughout. The Potency entry in assay [6], in [7], in assay [8], in [10], in [11] and in assay [12] was “inactive” throughout. The Potency entry in assay [13] was “inactive”.

Consider `NC1CCC(Nc2nc(Nc3ccc(C(=O)N4CCCCC4)cc3)c3ncn(-c4cccc(F)c4)c3n2)CC1` (stereo not given), for which the Potency result in assay [1], in assay [2], in [3], in [14], in [4] and in [5] was “inactive” each time. Also, the Potency entry in assay [6], in [7], in assay [8], in assay [10], in [11] and in assay [12] was “inactive” in each case. Also, the Potency entry in assay [13] is “inactive”.

Regarding `CC(=O)OC1C(C)OC(Oc2c(-c3ccc(O)cc3)oc3cc(O)cc(O)c3c2=O)C(O)C1OC(C)=O` (stereo not given), the Potency in [1] is 27.3 µM (active); in [3], 18.7 µM (active). Also, the Potency entry in assay [2], in assay [10] and in [11] was “inactive” in each case.

For `O=C(OCC#CCSc1nnc(-c2cccc3ccccc23)o1)c1cc2ccccc2s1`, the Potency entry in assay [1], in assay [2], in [3], in assay [4], in assay [5] and in [6] was “inactive” each time. The Potency entry in assay [7], in assay [8], in assay [10], in assay [11], in assay [12] and in [13] was “inactive” each time.

As to `CO[C@H]1C=CC=C(C)C(=O)NC2=CC(=O)C(NCCN(C)C)=C(C[C@@H](C)C[C@H](OC)[C@@H](O)[C@@H](C)C=C(C)[C@@H]1OC(N)=O)C2=O`, the Potency in assay [1] is 0.385 µM (active); in [2] it was 0.935 µM (active); in assay [3] it was 2.35 µM (active); in assay [9], 0.166 µM (active); in [4], 0.132 µM (active); in [5] it was 4.85 µM (active). In addition, the Potency in [6] was 0.132 µM (active); in assay [7], 0.385 µM (active); in assay [8], 0.0526 µM (active); in assay [10], 18.7 µM (active); in assay [12], 5.9 µM (active); in [13], 0.59 µM (active). In addition, the values for the Potency in assay [15] and in [16] were 16.5 µM (active) and 0.827 µM (active), respectively. For the same molecule, in assay [17], the Potency entry is “inactive”.

With `CCc1ccc(OCc2ccccc2C(=O)Nc2ccc3nc(C)cc(N)c3c2)cc1`, the Potency was 8.63 µM (active) in [1]; 7.43 µM (active) in assay [2]; 14.8 µM (active) in assay [3]; 8.33 µM (active) in assay [4]; 9.68 µM (active) in [5]; 8.33 µM (active) in assay [6]. In addition, the Potency in assay [7] was 3.43 µM (active); in assay [8] it was 5.9 µM (active); in assay [10] it was 7.43 µM (active); in [11], 9.35 µM (active); in assay [12] it was 11.8 µM (active); in assay [13] it was 9.35 µM (active). The Potency is 9.27 µM (active) in assay [18]; 3.69 µM (active) in assay [15]; 0.827 µM (active) in [16]; 9.27 µM (active) in assay [19]; 7.37 µM (active) in assay [17].

On to `O=c1ccn([C@@H]2O[C@H](CO)[C@H](O)[C@H]2O)c(=O)[nH]1`, for which the Potency result in [1], in [2], in assay [3], in assay [5], in assay [6] and in assay [7] was “inactive” each time. The Potency result in assay [8], in assay [10], in assay [11], in assay [12] and in assay [13] was “inactive” each time.

As for `CN1[C@@H]2CCC[C@@H]1CC(NC(=O)c1nn(C)c3ccccc13)C2` (stereo not given in full), the Potency entry in assay [1], in assay [2], in assay [3], in assay [4], in assay [5] and in assay [6] was “inactive” throughout. Besides, the Potency entry in assay [7], in [8], in assay [10], in assay [11], in [12] and in assay [13] was “inactive” in each case.

For `CC(C)=CC[C@@H](O)C1=CC(=O)c2c(O)ccc(O)c2C1=O`, the Potency in [1] is 13.7 µM (active); in assay [3], 18.7 µM (active); in assay [14], 6.81 µM (active); in [4], 14.8 µM (active); in assay [5], 17.2 µM (active); in [7] it was 10.9 µM (active). Besides, in assay [8], the Potency was 26.4 µM (active). Moreover, in assay [2], the Potency entry is “inactive”.

For `CC(=O)O[C@]1(C(C)=O)CC[C@H]2[C@@H]3C=C(Cl)C4=CC(=O)[C@@H]5C[C@@H]5[C@]4(C)[C@H]3CC[C@@]21C`, the Potency entry in assay [20], in assay [2], in [9], in assay [4], in assay [10] and in [11] was “inactive” in each case. In addition, the Potency in [3] was 26.6 µM (active); in [5], 12.3 µM (active); in [7], 34.7 µM (active).

Take `CC(C)(C)Cn1c(N)nc2ccc(-c3[nH]c(C(C)(C)C)nc3-c3ccc(F)cc3)nc21`: the Potency was 24.3 µM (active) in [1]; 11.8 µM (active) in assay [9]; 27.3 µM (active) in assay [5]; 30.6 µM (active) in [7]; 20.9 µM (active) in assay [8]; 20.9 µM (active) in [12]. Moreover, the Potency in assay [13] was 18.7 µM (active). The Potency result in [3] and in [11] was “inactive” each time.

On to `O=c1c(O)c(-c2ccc(O)cc2)oc2cc(O)cc(O)c12`, for which the values for the Potency in [20], in assay [9] and in [4] were 9.35 µM (active), 11.8 µM (active) and 6.62 µM (active), respectively. Further, the Potency entry in [2], in assay [3], in assay [10] and in assay [11] was “inactive” each time.

With `O=C(O)c1ccc(-c2cc3cccnc3c(-c3ccc4nonc4c3)n2)cc1`, the Potency was 24.3 µM (active) in assay [1]; 20.9 µM (active) in [4]; 27.3 µM (active) in assay [5]; 27.3 µM (active) in assay [7]; 26.4 µM (active) in assay [8]; 0.928 µM (active) in [15]. Also, the Potency in [16] is 2.33 µM (active); in assay [19], 4.14 µM (active). The Potency result in assay [2], in assay [11] and in assay [12] was “inactive” each time.

Take `CC(C)OC(=O)CCCC=CC[C@@H]1[C@H](C=C[C@@H](O)COc2cccc(C(F)(F)F)c2)[C@H](O)C[C@@H]1O`: the Potency in [20] is 23.5 µM (active); in assay [3] it was 14.8 µM (active); in assay [9], 23.5 µM (active); in [5], 19.3 µM (active); in [7] it was 24.3 µM (active); in [8] it was 33.2 µM (active). Also, the Potency result in assay [2], in assay [4], in assay [10] and in [11] was “inactive” in each case.
